Assay [1] deals with PRMT1 (protein arginine N-methyltransferase 1). The assay can be described thus: PRMT1 binders on small-molecule microarrays, primary screen, biochemical, small-molecule microarray, 635 nm fluorescence (AID 1088).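 Also: binding of Prmt1 protein to compounds spotted on small-molecule microarray slides.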 Particulars: small-molecule microarray binding, higher = more signal.
Assay [2] is described as follows: yeast growth modulation, basal conditions, primary screen, YJM789 clinical isolate, OD600, 24 h (AID 1089).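 Also: growth of clinical yeast isolate S. cerevisiae YJM 789 seeded 1000 cells per well; test concentration not given here.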 To be noted: S. cerevisiae YJM789 growth, higher = more signal, called active from +8 up or from −8 down.
The nature of assay [3]: fission yeast growth modulation, primary screen, strain 972, OD600, 24 h, no modulator (AID 1090).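 Also: basal condition with compound alone and no growth modifier present; test concentration not given here.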 Particulars: S. pombe 972 growth, higher = more signal, called active from +8 up or from −8 down.
A short description of assay [4]: S. cerevisiae growth modulation with rapamycin, primary screen, strain BY4716, OD600, 96 h (AID 1091). Also: test concentration not given here. Particulars: higher = more signal, called active from +8 up or from −8 down.
Assay [5] has as its target Torsin-1A-interacting protein 2 (Homo sapiens) (UniProt Q8NFQ8). The assay can be described thus: LULL1 binders on small-molecule microarray, primary screen, cell lysate, human LULL1 lysate, 635/667 nm fluorescence (AID 1092).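 Also: probe is lysate of COS7 cells overexpressing human LULL1; score merges per-feature 667 nm fluorescence with signal-to-noise.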 Particulars: hLULL1 lysate binding, 635 nm fluorescence, higher = more signal.
A short description of assay [6]: E. coli growth modulation, two-sided OD650, primary screen, E. coli filamentation project, strain DRC41, 24 h (AID 1093).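 Also: MC1000 strain lacking acrAB efflux and sulA so SOS filamentation is blocked; test concentration not given here.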 To be noted: OD650, 24 h, higher = more signal, called active from +8 up or from −8 down.
Assay [7] is described as follows: small-molecule microarray binders of probe aLefty2, primary screen, biochemical, biotinylated probe, 635/667 nm fluorescence (AID 1094).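 Also: score merges spot fluorescence near 667 nm with spot signal-to-noise ratio.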 To be noted: higher = more signal.
Assay [8] deals with Noggin (protein binding on small-molecule microarray). The assay can be described thus: Noggin binders on small-molecule microarray, primary screen, biochemical, 635/667 nm fluorescence (AID 1095).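 Also: score merges 667 nm feature fluorescence with signal to noise over triplicate slides.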 Particulars: 635 nm fluorescence, higher = more signal.
For assay [9], the target named is Neurogenic locus notch homolog protein 3 (Homo sapiens) (UniProt Q9UM47). The assay can be described thus: NOTCH3 binders on small-molecule microarray, primary screen, biochemical, 635/667 nm fluorescence (AID 1096). To be noted: NOTCH3 binding, 635 nm fluorescence, higher = more signal.
A short description of assay [10]: small-molecule microarray binders of probe aEGFR, primary screen, biochemical, biotinylated probe, 635/667 nm fluorescence (AID 1097).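 Also: probe is a biotinylated anti-EGFR antibody binding compounds printed on slides; score combines fluorescence near 667 nm and signal to noise of each spot.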 Particulars: higher = more signal.
Assay [11] concerns Plasmodium falciparum Sir2 (PF13_0152, Sir2A). Kind of assay: pfSir2 binders on small-molecule microarrays, primary screen, biochemical, small-molecule microarray, 635 nm fluorescence (AID 1098).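 Also: score merges spot fluorescence intensity with its signal-to-noise ratio.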 Particulars: small-molecule microarray binding, fluorescence 635 nm; higher = more signal.
The nature of assay [12]: small-molecule microarray binders of probe aDKK1, primary screen, biochemical, biotinylated probe, 635/667 nm fluorescence (AID 1099).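 Also: score merges 667nm spot fluorescence with signal to noise across triplicate slides; reference of the scale not given here.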 To be noted: higher = more signal.
The nature of assay [13]: small-molecule microarray binders of probe aCHRDL2, primary screen, biochemical, biotinylated probe, 635/667 nm fluorescence (AID 1100). Particulars: higher = more signal.
A short description of assay [14]: splicing luciferase reporter signal modulators, primary screen, spliceosome inhibition project, cell-based, HEK293, splice +/- reporter (AID 1101).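 Also: HEK293 cells carrying a splicing-competent luciferase reporter gene; test concentration not given here.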 Particulars: luminescence, 24 h, higher = more signal, called active from +8 up or from −8 down. On the technique in general: A reporter such as luciferase makes a cellular process visible.
The target in assay [15] is Fibroblast growth factor 10 (Homo sapiens) (UniProt O15520). Kind of assay: FGF10 binders on small-molecule microarrays, primary screen, biochemical, small-molecule microarray, 635 nm fluorescence (AID 1102). To be noted: FGF10 binding, fluorescence 635 nm, higher = more signal.
The test system of assay [16] is glycogen synthase kinase-3 (GSK3A per assay name; protocol says GSK3B). Kind of assay: GSK3 binders on small-molecule microarrays, primary screen, biochemical, small-molecule microarray, 635 nm fluorescence, GSK3A (AID 1103). Also: the record names both GSK3A and GSK3B. Particulars: small-molecule microarray binding, fluorescence 635 nm; higher = more signal.
For assay [17], the target named is Epidermal growth factor receptor (Homo sapiens) (UniProt P00533). The assay can be described thus: EGFR binders on small-molecule microarrays, primary screen, biochemical, small-molecule microarray, 635 nm fluorescence (AID 1104).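 Also: score merges 667 nm emission intensity with spot signal to noise over triplicate slides.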 To be noted: EGFR binding, higher = more signal.
Assay [18] addresses Follistatin-related protein 3 (Homo sapiens) (UniProt O95633). Kind of assay: FSTL3 binders on small-molecule microarrays, primary screen, biochemical, small-molecule microarray, 635 nm fluorescence (AID 1105).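 Also: score merges emission near 667 nm and signal to noise per printed spot across three slides.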 To be noted: FSTL3 binding, higher = more signal.
Assay [19] deals with Dickkopf-related protein 1 (Homo sapiens) (UniProt O94907). The assay can be described thus: DKK1 binders on small-molecule microarrays, primary screen, biochemical, small-molecule microarray, 635 nm fluorescence scan (AID 1106).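 Also: score merges emission near 667 nm with signal to noise over three replicate slides.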 To be noted: DKK1 binding, higher = more signal.
Assay [20] relates to Inhibin beta A chain (activin A). The assay can be described thus: INHBA (activin A) binders on microarrays, primary screen, biochemical, small-molecule microarray, 635 nm fluorescence scan (AID 1107).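 Also: mouse activin A protein probed at 4.33 µg/mL on printed slides; score merges bound-protein fluorescence near 667 nm with spot signal-to-noise.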 Particulars: small-molecule microarray binding, higher = more signal.

Activity calls are given as the source filed them.

Sequence of Epidermal growth factor receptor (Homo sapiens) (P00533 whole entry, looked up): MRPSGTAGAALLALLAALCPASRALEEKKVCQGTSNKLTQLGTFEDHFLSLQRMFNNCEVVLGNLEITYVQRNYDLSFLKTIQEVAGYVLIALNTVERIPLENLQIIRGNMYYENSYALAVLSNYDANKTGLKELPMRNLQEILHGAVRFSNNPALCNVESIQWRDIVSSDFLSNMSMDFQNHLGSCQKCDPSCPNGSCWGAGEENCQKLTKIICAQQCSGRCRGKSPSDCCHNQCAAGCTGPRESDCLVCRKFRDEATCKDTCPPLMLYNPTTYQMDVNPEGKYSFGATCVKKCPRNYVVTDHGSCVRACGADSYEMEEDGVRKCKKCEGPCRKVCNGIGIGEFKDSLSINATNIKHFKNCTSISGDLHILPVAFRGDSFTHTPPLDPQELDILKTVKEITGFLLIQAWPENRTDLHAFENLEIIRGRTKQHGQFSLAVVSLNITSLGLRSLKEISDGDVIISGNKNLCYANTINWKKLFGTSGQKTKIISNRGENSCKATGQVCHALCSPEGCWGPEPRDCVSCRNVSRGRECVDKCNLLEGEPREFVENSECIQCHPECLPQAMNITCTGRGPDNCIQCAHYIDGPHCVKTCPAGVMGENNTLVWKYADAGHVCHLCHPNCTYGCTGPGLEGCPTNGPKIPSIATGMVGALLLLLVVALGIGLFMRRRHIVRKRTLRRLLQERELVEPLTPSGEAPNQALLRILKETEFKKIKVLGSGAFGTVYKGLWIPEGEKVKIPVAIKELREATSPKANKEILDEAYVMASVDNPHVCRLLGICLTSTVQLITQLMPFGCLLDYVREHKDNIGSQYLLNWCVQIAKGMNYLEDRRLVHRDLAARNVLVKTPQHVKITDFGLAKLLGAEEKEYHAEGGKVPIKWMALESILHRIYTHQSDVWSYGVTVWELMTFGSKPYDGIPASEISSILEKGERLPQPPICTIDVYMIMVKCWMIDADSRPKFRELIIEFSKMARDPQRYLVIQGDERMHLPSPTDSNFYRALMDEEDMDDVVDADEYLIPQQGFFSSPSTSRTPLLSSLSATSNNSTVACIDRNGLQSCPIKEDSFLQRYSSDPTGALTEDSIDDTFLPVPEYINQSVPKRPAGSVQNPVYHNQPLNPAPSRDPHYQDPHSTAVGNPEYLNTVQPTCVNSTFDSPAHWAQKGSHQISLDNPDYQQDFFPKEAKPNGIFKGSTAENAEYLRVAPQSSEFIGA
Sequence of Dickkopf-related protein 1 (Homo sapiens) (O94907 whole entry, looked up): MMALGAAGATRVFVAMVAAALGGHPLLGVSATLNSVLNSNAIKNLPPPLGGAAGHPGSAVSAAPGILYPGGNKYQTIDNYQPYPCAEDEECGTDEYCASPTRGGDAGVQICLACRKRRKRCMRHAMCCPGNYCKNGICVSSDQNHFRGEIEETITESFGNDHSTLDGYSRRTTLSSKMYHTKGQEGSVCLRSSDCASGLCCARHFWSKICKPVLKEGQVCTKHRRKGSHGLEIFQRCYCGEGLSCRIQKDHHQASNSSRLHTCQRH
Sequence of Fibroblast growth factor 10 (Homo sapiens) (O15520 whole entry, looked up): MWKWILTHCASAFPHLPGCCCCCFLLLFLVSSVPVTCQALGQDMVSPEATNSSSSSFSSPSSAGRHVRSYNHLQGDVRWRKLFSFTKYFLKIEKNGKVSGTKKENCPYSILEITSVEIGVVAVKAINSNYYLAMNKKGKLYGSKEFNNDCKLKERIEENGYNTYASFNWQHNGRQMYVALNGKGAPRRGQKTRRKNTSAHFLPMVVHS
Sequence of Neurogenic locus notch homolog protein 3 (Homo sapiens) (Q9UM47 whole entry, looked up): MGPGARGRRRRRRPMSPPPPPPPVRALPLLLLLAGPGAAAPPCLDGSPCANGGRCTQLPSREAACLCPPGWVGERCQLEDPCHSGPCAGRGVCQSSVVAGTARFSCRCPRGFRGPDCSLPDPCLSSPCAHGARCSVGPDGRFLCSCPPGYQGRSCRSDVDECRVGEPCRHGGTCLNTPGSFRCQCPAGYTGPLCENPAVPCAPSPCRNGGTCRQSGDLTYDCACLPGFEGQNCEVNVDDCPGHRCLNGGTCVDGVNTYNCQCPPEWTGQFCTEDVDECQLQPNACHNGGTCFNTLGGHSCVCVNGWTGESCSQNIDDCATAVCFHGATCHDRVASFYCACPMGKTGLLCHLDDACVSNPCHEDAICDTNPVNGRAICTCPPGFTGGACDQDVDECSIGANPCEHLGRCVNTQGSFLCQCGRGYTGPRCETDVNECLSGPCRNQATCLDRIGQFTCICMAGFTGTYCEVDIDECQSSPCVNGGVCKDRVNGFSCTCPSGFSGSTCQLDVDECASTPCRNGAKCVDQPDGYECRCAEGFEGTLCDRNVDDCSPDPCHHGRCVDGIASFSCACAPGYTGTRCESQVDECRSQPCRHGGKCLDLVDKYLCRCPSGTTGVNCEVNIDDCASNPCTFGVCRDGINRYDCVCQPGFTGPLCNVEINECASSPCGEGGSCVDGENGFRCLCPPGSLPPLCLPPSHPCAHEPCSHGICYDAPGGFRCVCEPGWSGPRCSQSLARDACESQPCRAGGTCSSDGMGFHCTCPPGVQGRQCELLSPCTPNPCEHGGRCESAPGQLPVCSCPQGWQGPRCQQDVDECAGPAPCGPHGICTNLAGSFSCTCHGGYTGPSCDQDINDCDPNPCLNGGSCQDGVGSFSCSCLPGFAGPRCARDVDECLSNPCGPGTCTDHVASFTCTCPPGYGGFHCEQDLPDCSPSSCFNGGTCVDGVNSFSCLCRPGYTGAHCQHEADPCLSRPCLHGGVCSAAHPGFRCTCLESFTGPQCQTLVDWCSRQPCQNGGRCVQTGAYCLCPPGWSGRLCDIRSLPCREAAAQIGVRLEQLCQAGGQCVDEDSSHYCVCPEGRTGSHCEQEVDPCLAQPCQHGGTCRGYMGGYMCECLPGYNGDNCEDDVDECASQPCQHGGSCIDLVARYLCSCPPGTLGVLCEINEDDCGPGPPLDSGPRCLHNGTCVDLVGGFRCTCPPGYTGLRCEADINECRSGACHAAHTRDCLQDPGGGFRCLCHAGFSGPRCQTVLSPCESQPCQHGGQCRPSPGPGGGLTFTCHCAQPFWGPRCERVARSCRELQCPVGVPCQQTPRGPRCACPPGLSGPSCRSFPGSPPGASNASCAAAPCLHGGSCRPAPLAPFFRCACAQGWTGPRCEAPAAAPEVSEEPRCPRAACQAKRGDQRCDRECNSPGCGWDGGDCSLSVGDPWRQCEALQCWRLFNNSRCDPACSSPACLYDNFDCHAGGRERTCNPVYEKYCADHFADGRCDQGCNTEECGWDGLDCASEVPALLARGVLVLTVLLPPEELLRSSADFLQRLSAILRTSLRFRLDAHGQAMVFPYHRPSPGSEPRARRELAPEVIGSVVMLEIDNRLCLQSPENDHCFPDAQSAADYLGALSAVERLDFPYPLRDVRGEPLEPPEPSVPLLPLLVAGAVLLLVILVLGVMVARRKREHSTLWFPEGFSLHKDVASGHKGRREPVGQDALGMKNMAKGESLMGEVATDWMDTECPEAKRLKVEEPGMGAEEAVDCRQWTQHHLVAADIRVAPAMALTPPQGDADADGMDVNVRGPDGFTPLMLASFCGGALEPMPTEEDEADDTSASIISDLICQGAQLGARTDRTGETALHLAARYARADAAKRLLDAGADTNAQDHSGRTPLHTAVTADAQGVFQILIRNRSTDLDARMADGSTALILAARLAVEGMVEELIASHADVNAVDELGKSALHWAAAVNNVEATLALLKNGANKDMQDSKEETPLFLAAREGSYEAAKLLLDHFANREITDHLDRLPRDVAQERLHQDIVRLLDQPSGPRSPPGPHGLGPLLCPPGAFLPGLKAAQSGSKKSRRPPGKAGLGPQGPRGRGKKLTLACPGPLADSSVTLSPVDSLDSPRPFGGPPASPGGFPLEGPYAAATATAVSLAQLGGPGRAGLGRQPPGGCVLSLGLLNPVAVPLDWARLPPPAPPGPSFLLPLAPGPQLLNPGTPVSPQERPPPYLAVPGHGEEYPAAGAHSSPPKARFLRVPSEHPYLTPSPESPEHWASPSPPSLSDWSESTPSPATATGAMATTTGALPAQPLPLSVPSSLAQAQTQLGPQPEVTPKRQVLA
Sequence of Follistatin-related protein 3 (Homo sapiens) (O95633 whole entry, looked up): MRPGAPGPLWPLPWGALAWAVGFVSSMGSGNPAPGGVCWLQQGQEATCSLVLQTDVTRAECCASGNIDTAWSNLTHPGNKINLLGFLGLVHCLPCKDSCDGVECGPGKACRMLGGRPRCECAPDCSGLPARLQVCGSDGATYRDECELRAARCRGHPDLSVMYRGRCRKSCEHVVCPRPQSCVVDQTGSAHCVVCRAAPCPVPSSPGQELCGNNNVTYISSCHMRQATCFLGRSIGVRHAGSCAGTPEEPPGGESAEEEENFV
Sequence of Torsin-1A-interacting protein 2 (Homo sapiens) (Q8NFQ8 whole entry, looked up): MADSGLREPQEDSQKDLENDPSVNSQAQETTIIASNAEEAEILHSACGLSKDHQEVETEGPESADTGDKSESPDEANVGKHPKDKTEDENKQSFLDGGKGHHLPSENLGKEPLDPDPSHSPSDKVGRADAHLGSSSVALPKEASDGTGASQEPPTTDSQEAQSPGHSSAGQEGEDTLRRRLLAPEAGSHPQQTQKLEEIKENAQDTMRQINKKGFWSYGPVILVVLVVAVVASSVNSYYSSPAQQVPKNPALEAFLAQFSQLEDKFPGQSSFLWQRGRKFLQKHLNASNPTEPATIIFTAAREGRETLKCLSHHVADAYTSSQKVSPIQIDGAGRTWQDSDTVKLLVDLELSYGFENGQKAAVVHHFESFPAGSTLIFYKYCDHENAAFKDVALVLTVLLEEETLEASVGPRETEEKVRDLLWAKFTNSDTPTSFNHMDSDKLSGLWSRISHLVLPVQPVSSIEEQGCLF

Regarding `COC(=O)CC=C[C@@H](C)[C@@H](C=NO[C@@H](C)c1cc(-c2c(C)cc(C)cc2C)no1)OC`, the composite z-score is -1.43 in assay [1]; -1.2 in assay [5]; -0.047 in assay [7]; -0.119 in assay [8]; -0.75 in assay [9]; -0.419 in assay [10]. In addition, the composite z-score in [11] is -0.677; in [12] it was 0.237; in [13] it was 1.07; in [15], -1.72; in assay [16], -1.19; in assay [17], -1.81. For the same compound, the composite z-score in assay [18] was -1.67; in assay [19], -2.42; in assay [20], -0.2. Further, the z-score in [2] is -0.0365 (inactive); in assay [3] it was -0.875 (inactive); in assay [4], 0.599 (inactive); in assay [6] it was -0.622 (inactive); in [14] it was -1.2 (inactive).
In the case of `CCCNC(=O)OC[C@H]1O[C@H](CCON=C2[C@H]3CCn4c(=O)n(-c5ccccc5)c(=O)n4[C@H]3[C@H](O)[C@@H]3O[C@H]23)C=C[C@@H]1Oc1ccc(OC)cc1`, the composite z-score is 0.615 in assay [1]; 0.507 in assay [5]; -0.234 in assay [7]; 0.388 in [8]; 0.242 in [9]; -0.253 in [10]. The composite z-score in [11] was 0.357; in [12] it was -0.139; in assay [13], -0.182; in [15], 0.2; in assay [16], 0.343; in assay [17], -0.0629. Besides, the composite z-score in assay [18] was determined as 0.493; in assay [19] it was 0.378; in [20] it was 0.103. In addition, the z-score in assay [2] was -0.285 (inactive); in [3] it was 0.0063 (inactive); in [4] it was -0.0824 (inactive); in assay [6], 0.317 (inactive); in assay [14], -0.374 (inactive).
Regarding `[N-]=[N+]=NCc1ccccc1[C@@H]1OC(c2ccc(OCCCO)cc2)=N[C@]1(Cc1ccccc1)C(=O)N1CCOCC1`, the composite z-score in assay [1] came out at 1.53; in [5], 3.52; in assay [7], 0.422; in assay [8], 0.671; in [9], 1.11; in assay [10], 0.256. The composite z-score stood at 1.57 in [11]; 1.2 in [12]; 0.798 in assay [13]; 1 in assay [15]; 1.29 in assay [16]; 0.0588 in assay [17]. Moreover, the values for the composite z-score in assay [18], in [19] and in [20] were 0.589, 0.315 and 0.182, respectively. Further, the z-score was -0.655 (inactive) in assay [2]; -0.42 (inactive) in assay [3]; 0.303 (inactive) in [4]; 0.986 (inactive) in assay [6]; -0.962 (inactive) in [14].
Regarding `COCCCNC(=O)[C@]1(CCC(=O)OC(C)(C)C)N=C(c2ccc(OCCCO)cc2)O[C@@H]1c1ccccc1N=[N+]=[N-]`, the composite z-score in assay [1] was found to be 1.54; in assay [5], 3.81; in assay [7], 0.0979; in assay [8], 0.778; in assay [9] it was 1.11; in [10] it was 0.134. Moreover, the composite z-score in [11] was 1.31; in [12] it was 0.314; in assay [13], 0.999; in [15] it was 1.29; in assay [16], 1.33; in [17] it was 0.287. Further, the composite z-score in assay [18] came out at 1.06; in assay [19], 0.0998; in [20], 0.772. The z-score in assay [2] is -0.376 (inactive); in assay [3], -1.22 (inactive); in [4], 0.719 (inactive); in assay [6], 0.619 (inactive); in [14], -1.14 (inactive).
For the compound `CO[C@H]1COC(=O)CC=C[C@H](C)[C@@H](NS(=O)(=O)c2ccc(C)cc2)COC(=O)CC=C[C@@H]1C`, the composite z-score in assay [1] is 0.855; in [5], -0.716; in [7], -0.118; in [8], 0.659; in assay [9] it was 0.66; in [10] it was -0.12. Besides, the composite z-score was 0.219 in [11]; -0.257 in assay [12]; -0.674 in assay [13]; 0.582 in assay [15]; 0.528 in assay [16]; 0.853 in [17]. Also, the composite z-score in assay [18] is 0.579; in assay [19], 0.761; in assay [20], 0.257. Moreover, the z-score is -3.93 (inactive) in assay [2]; -2.23 (inactive) in assay [3]; -2.35 (inactive) in assay [4]; -1.11 (inactive) in assay [6]; -2.06 (inactive) in assay [14].

(Values after PubChem BioAssay.)
